Data from the supplement of paper PMC10849652.
The full data set covers some 7,900 targets. This sample favours those with a hit. About 0.6% of all pairs of compound and target were hits.

Experiments:
Test in all cases: log2 fold change, soluble protein after heating vs DMSO (PISA); higher = thermal stabilisation; K562 cells, 10 uM, 30 min; active = over 0.2 and 3.5 SD of the protein, either way, in both replicates (recomputed)
erlotinib = compound: C#Cc1cccc(Nc2ncnc3cc(OCCOC)c(OCCOC)cc23)c1 [erlotinib]
Summary of the method: (§1)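 K562 cells (2×10^6 cells/mL) were treated with 10 μM compound for 30 min, and aliquots were heated for 3 min over 48°C-58°C. Pooled aliquots were extracted in PBS with 0.5% NP-40 at 4°C, and the supernatant after 21,000xg for 90 min was measured by TMTpro 16plex LC-MS/MS with channel sums equalised. Reported thermal stability, relative to control samples and from duplicates, is a log2 fold change.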

[1] = compound: C/C(=N\NC(=O)C1=CC(=CC=C1)S(=O)(=O)N2CCOCC2)/C3=C(C=CC(=C3)Cl)O
Summary of the method: as §1

[2] = compound: C1=CC(=C(C=C1Cl)C2=NC3=NC=CN=C3C(=N2)NC4=CC=NC=C4)F
Summary of the method: as §1

[3] = compound: C1=CC(=CC=C1C2=NC3=C(N2)C=C(C=C3)C(=O)N)OC4=CC=C(C=C4)Cl
Summary of the method: as §1

[4] = compound: C1=CC2=C(C=CC(=C2)/C=C\3/C(=O)NC(=NCC4=CC=CS4)S3)N=C1
Summary of the method: as §1

[5] = compound: C1=CC2=NC=CN=C2C=C1/C=C/3\C(=O)NC(=O)S3
Summary of the method: as §1

[6] = compound: C1=CC=C(C=C1)C2=NC(=C(N2)C3=CC=NC=C3)C4=CC(=C(C=C4)Cl)O
Summary of the method: as §1

[7] = compound: C1=CC=C2C(=C1)C3=NNC4=CC=CC(=C43)C2=O
Summary of the method: as §1

[8] = compound: C1CCN(C1)C(=O)NC2=CC=CC(=C2)NC3=NC=C(C(=N3)NCCC4=CN=CN4)Br
Summary of the method: as §1

[9] = compound: C1CN(CCC1(CC2=CC=C(C=C2)Cl)N)C3=NC=NC4=C3C=CN4
Summary of the method: as §1

IRAK-1-4 Inhibitor I = compound: C1COCCN1CCN2C3=CC=CC=C3N=C2NC(=O)C4=CC(=CC=C4)[N+](=O)[O-] [IRAK-1-4 Inhibitor I]
Summary of the method: as §1

ibrutinib = compound: C=CC(=O)N1CCC[C@@H](n2nc(-c3ccc(Oc4ccccc4)cc3)c3c(N)ncnc32)C1 [ibrutinib]
Summary of the method: as §1

[10] = compound: CC(=O)c1cnc2ccc(-c3cc(Cl)c(O)c(Cl)c3)nc2c1N[C@H]1CC[C@H](CN(C)C)CC1
Summary of the method: as §1

ralimetinib = compound: CC(C)(C)Cn1c(N)nc2ccc(-c3[nH]c(C(C)(C)C)nc3-c3ccc(F)cc3)nc21 [ralimetinib]
Summary of the method: as §1

[11] = compound: CC(C)(O)CC(=O)NCCn1ccc2ncnc(Nc3ccc(Oc4cccc(C(F)(F)F)c4)c(Cl)c3)c21
Summary of the method: as §1

[12] = compound: CC(C)C1=C2N=C(C=C(N2N=C1)NCC3=CC=CC=C3)NCCCCCCN
Summary of the method: as §1

[13] = compound: CC(C)C[C@@H](C=O)NC(=O)[C@H](CC(C)C)NC(=O)[C@H](CC(C)C)NC(=O)OCc1ccccc1
Summary of the method: as §1

pinometostat = compound: CC(C)N(C[C@H]1O[C@@H](n2cnc3c(N)ncnc32)[C@H](O)[C@@H]1O)[C@H]1C[C@@H](CCc2nc3cc(C(C)(C)C)ccc3[nH]2)C1 [pinometostat]
Summary of the method: as §1

[14] = compound: CC1=C(C(CC(=O)N1)C2=CC=C(C=C2)C(F)(F)F)C(=O)NC3=C(C=C4C(=C3)C=NN4)F
Summary of the method: as §1

[15] = compound: CC1=C(C2=C(C=C1)C(=O)C3=CC=CC=C3N2CCCN)C
Summary of the method: as §1

Measured: log2 fold change

CDK6 (UniProt Q00534)
inactive: erlotinib -0.035 | [1] 0 | [2] -0.053 | [3] 0.02 | [4] 0.027 | [5] 0.018 | [6] -0.031 | [7] 0.04 | [8] 0.017 | [9] -0.034 | IRAK-1-4 Inhibitor I -0.014 | ibrutinib 0.031 | [10] 0.107 | ralimetinib 0.009 | [11] -0.009 | [12] -0.026 | [13] 0.086 | pinometostat 0.062 | [14] 0.02 | [15] -0.019

CD63 (UniProt P08962)
inactive: erlotinib 0.01 | [1] 0.024 | [2] -0.045 | [3] -0.089 | [4] -0.027 | [5] 0.069 | [6] 0.009 | [7] 0.002 | [8] 0.004 | [9] 0.034 | IRAK-1-4 Inhibitor I 0.022 | ibrutinib 0.036 | [10] 0.032 | ralimetinib 0.047 | [11] 0.006 | [12] 0.081 | [13] 0.056 | pinometostat 0.007 | [14] 0.017 | [15] 0.003

CNOT1 (UniProt A5YKK6)
inactive: erlotinib 0.013 | [1] 0.102 | [2] -0.003 | [3] -0.007 | [4] 0.035 | [5] 0.001 | [6] 0.014 | [7] -0.004 | [8] -0.009 | [9] -0.008 | IRAK-1-4 Inhibitor I -0.07 | ibrutinib -0.024 | [10] -0.029 | ralimetinib 0.028 | [11] -0.063 | [12] -0.101 | [13] 0.039 | pinometostat 0.027 | [14] 0.009 | [15] 0.063

CHAC2 (UniProt Q8WUX2)
UniProt Q8WUX2, sequence (Q8WUX2 whole entry, looked up): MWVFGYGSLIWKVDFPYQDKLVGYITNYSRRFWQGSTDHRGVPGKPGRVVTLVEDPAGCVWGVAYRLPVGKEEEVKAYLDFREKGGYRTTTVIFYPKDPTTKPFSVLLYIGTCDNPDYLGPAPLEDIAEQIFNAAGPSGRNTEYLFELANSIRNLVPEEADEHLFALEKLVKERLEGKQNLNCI
inactive: erlotinib 0.025 | [1] -0.011 | [2] 0.001 | [3] -0.012 | [4] -0.003 | [5] -0.033 | [6] -0.018 | [7] 0.001 | [8] -0.025 | [9] 0.093 | IRAK-1-4 Inhibitor I 0.038 | ibrutinib -0.058 | [10] -0.009 | ralimetinib -0.021 | [11] 0.085 | [12] 0.03 | [13] 0 | pinometostat 0.01 | [14] -0.061 | [15] -0.036

CPQ (UniProt Q9Y646)
inactive: erlotinib 0.013 | [1] 0.002 | [2] 0.051 | [3] 0 | [4] 0.05 | [5] 0.004 | [6] 0.07 | [7] 0 | [8] -0.027 | [9] 0.125 | IRAK-1-4 Inhibitor I 0.095 | ibrutinib 0.01 | [10] -0.034 | ralimetinib -0.011 | [11] 0.003 | [12] 0.049 | [13] -0.032 | pinometostat 0.007 | [14] 0.023 | [15] 0.006

CBS (UniProt P35520)
UniProt P35520, sequence (P35520 whole entry, looked up): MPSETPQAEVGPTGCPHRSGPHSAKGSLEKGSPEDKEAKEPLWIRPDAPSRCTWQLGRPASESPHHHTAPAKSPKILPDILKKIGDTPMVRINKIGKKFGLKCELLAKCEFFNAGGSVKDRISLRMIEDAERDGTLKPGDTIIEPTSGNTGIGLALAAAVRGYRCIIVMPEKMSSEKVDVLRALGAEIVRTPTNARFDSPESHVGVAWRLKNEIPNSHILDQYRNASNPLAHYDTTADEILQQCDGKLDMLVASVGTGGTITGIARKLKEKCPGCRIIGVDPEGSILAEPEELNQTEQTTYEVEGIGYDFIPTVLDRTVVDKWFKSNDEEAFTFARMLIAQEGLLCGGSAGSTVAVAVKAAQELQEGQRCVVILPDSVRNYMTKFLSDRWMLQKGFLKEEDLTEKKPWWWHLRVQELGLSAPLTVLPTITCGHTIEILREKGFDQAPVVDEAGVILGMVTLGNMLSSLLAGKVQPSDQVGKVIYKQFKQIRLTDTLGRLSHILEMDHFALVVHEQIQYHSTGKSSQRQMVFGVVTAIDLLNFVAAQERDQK
inactive: erlotinib 0.014 | [1] -0.031 | [2] 0.039 | [3] -0.014 | [4] -0.026 | [5] 0.013 | [6] -0.03 | [7] 0.052 | [8] 0.025 | [9] 0.042 | IRAK-1-4 Inhibitor I 0.044 | ibrutinib -0.007 | [10] 0.008 | ralimetinib -0.01 | [11] 0.027 | [12] 0.036 | [13] -0.013 | pinometostat -0.048 | [14] 0.034 | [15] 0.001

CSNK2B (UniProt P67870)
UniProt P67870, sequence (P67870 whole entry, looked up): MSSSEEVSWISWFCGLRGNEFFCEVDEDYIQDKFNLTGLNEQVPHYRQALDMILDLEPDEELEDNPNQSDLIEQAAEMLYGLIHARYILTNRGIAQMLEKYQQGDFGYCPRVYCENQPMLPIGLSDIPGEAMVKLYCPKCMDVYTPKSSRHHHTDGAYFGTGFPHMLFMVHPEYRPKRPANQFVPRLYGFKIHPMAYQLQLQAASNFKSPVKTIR
active: [5] 0.324 | [10] 0.266
inactive: erlotinib -0.021 | [1] -0.024 | [2] -0.017 | [3] -0.007 | [4] 0.123 | [6] 0.031 | [7] 0.084 | [8] -0.031 | [9] -0.023 | IRAK-1-4 Inhibitor I -0.003 | ibrutinib -0.014 | ralimetinib -0.006 | [11] -0.021 | [12] -0.087 | [13] -0.003 | pinometostat 0.044 | [14] 0.022 | [15] 0.096

CSNK1A1 (UniProt P48729)
inactive: erlotinib 0.073 | [1] 0.002 | [2] -0.028 | [3] -0.002 | [4] -0.008 | [5] 0.018 | [6] -0.029 | [7] -0.088 | [8] 0.001 | [9] -0.064 | IRAK-1-4 Inhibitor I -0.016 | ibrutinib 0.015 | [10] -0.053 | ralimetinib 0.026 | [11] -0.041 | [13] 0.145 | pinometostat 0.112 | [14] 0.038 | [15] 0.028
active: [12] -0.25

CRLF3 (UniProt Q8IUI8)
UniProt Q8IUI8, sequence (Q8IUI8 whole entry, looked up): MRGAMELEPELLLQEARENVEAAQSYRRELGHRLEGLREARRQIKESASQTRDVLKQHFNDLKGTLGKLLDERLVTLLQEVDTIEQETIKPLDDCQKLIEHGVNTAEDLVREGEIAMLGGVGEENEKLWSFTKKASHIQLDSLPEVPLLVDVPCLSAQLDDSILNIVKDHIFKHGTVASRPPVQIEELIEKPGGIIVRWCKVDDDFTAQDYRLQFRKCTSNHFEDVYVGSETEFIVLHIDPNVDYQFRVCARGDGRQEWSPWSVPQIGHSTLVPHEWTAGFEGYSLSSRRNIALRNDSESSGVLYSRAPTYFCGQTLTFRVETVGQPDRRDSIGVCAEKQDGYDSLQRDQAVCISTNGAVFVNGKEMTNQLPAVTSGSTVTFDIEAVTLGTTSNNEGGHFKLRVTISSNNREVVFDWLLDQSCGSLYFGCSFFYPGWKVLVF
inactive: erlotinib 0.09 | [1] -0.034 | [2] 0.036 | [3] -0.015 | [4] 0.076 | [5] 0.019 | [6] -0.018 | [7] -0.028 | [8] 0.027 | [9] -0.04 | IRAK-1-4 Inhibitor I 0 | ibrutinib -0.047 | [10] -0.079 | ralimetinib 0.008 | [11] -0.122 | [12] -0.166 | [13] 0.013 | pinometostat -0.001 | [14] 0.015 | [15] -0.035

CBR1 (UniProt P16152)
UniProt P16152, sequence (P16152 whole entry, looked up): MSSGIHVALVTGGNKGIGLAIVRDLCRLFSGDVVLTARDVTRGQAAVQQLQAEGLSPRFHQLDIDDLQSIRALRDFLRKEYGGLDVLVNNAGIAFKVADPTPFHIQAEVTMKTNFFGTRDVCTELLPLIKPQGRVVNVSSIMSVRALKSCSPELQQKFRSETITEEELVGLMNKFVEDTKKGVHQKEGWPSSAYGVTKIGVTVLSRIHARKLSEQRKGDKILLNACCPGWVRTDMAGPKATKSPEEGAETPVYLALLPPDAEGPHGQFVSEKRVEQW
inactive: erlotinib 0.011 | [1] 0.066 | [2] 0.115 | [3] 0.008 | [4] -0.009 | [5] 0.028 | [6] 0.186 | [7] -0.038 | [8] -0.027 | [9] 0.057 | IRAK-1-4 Inhibitor I 0.023 | ibrutinib 0.009 | [10] 0.031 | ralimetinib 0.097 | [11] -0.007 | [12] 0.061 | [13] -0.088 | pinometostat -0.035 | [14] -0.009 | [15] 0.028

CNTN4 (UniProt Q8IWV2)
active: [1] -0.641
inactive: erlotinib 0.284 | [2] 0.012 | [3] 0.018 | [4] 0.179 | [5] -0.095 | [6] 0.05 | [7] 0.097 | [8] -0.097 | [9] 0.194 | IRAK-1-4 Inhibitor I 0.049 | ibrutinib 0.023 | [10] 0.065 | ralimetinib 0.025 | [11] -0.108 | [12] 0.195 | [13] 0.044 | pinometostat -0.027 | [14] -0.014 | [15] 0.137

CDKN2AIP (UniProt Q9NXV6)
UniProt Q9NXV6, sequence (Q9NXV6 whole entry, looked up): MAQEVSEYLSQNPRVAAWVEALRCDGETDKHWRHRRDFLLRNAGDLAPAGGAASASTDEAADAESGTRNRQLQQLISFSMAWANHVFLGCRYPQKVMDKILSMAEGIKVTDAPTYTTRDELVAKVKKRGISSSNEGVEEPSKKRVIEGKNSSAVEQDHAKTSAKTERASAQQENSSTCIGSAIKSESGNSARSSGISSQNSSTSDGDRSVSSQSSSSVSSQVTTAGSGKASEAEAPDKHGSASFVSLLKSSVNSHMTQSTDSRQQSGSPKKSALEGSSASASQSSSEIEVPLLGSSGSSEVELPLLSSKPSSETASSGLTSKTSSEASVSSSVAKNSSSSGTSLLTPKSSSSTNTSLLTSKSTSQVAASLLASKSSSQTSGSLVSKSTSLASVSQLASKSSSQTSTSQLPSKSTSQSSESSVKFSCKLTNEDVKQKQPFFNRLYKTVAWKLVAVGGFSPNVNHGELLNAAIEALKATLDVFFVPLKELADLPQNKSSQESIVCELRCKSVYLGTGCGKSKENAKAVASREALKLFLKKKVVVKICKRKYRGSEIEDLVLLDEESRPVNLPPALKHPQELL
active: [15] 0.241
inactive: erlotinib 0.017 | [1] -0.018 | [2] 0 | [3] 0.056 | [4] 0.018 | [5] 0.009 | [6] 0.036 | [7] 0.007 | [8] -0.006 | [9] -0.021 | IRAK-1-4 Inhibitor I -0.057 | ibrutinib 0.039 | [10] 0.062 | ralimetinib 0.059 | [11] 0.01 | [12] 0.056 | [13] -0.04 | pinometostat 0.032 | [14] -0.056

CAD (UniProt P27708)
UniProt P27708, sequence (P27708 whole entry, looked up): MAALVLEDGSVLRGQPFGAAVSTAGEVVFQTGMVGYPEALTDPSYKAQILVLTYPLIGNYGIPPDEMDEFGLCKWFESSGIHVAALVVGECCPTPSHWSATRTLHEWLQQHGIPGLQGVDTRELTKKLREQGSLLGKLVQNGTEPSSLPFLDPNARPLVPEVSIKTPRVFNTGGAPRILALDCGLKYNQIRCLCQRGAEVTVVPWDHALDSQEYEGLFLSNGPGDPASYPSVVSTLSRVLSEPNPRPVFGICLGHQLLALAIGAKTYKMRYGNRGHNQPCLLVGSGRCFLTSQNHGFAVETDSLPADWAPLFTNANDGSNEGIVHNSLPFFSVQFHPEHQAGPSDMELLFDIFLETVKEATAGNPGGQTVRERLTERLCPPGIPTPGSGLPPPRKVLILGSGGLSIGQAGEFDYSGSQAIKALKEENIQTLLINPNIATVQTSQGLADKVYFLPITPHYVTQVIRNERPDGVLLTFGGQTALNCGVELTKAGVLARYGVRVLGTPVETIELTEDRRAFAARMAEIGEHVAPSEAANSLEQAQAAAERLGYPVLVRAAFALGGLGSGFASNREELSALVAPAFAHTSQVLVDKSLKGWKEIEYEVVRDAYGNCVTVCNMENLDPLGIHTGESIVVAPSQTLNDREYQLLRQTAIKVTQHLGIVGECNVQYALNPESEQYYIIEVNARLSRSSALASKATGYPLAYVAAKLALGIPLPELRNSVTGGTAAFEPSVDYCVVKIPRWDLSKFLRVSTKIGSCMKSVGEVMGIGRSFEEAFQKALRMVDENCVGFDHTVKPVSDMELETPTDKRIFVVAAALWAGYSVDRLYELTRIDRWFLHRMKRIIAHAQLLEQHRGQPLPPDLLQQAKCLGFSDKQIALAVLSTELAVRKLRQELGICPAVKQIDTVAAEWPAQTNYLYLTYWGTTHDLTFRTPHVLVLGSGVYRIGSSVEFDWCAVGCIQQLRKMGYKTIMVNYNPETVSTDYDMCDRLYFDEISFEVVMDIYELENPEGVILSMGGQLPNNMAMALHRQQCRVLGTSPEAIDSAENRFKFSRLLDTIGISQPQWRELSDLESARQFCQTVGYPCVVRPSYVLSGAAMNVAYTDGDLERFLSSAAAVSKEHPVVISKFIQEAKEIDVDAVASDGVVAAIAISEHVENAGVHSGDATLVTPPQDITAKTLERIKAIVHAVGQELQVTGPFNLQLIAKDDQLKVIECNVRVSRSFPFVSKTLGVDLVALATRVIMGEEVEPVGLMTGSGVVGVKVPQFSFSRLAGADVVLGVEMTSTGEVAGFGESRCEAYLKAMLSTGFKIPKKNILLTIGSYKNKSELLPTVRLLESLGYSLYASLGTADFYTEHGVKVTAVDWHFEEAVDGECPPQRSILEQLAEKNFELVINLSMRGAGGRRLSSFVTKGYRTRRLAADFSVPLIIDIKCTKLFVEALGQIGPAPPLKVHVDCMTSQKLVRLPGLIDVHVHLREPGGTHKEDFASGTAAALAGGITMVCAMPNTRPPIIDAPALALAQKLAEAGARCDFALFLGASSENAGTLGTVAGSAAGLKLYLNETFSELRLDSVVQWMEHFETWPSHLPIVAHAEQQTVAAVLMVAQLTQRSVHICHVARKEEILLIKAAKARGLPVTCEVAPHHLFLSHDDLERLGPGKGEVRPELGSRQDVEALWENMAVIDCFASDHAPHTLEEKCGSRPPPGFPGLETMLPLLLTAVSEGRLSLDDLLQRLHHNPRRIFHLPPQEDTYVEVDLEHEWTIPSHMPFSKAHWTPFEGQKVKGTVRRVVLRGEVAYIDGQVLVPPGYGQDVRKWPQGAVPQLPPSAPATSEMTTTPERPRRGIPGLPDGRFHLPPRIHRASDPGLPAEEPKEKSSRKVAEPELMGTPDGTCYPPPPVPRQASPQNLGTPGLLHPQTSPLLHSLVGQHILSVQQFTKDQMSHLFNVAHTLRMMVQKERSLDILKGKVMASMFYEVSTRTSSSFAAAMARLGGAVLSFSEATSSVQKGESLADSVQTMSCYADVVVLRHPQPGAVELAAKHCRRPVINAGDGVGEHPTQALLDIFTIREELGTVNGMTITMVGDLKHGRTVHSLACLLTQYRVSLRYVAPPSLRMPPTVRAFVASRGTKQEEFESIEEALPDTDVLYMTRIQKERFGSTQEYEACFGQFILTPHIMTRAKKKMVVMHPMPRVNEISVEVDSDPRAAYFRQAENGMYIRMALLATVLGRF
active: [10] -0.402 | [15] 0.272
inactive: erlotinib -0.083 | [1] 0.042 | [2] -0.014 | [3] -0.003 | [4] 0.125 | [5] -0.011 | [6] 0.057 | [7] -0.063 | [8] 0.013 | [9] 0.046 | IRAK-1-4 Inhibitor I -0.064 | ibrutinib 0.008 | ralimetinib -0.06 | [11] -0.168 | [12] 0.029 | [13] 0.021 | pinometostat 0.028 | [14] 0.03

CDC37L1 (UniProt Q7L3B6)
UniProt Q7L3B6, sequence (Q7L3B6 whole entry, looked up): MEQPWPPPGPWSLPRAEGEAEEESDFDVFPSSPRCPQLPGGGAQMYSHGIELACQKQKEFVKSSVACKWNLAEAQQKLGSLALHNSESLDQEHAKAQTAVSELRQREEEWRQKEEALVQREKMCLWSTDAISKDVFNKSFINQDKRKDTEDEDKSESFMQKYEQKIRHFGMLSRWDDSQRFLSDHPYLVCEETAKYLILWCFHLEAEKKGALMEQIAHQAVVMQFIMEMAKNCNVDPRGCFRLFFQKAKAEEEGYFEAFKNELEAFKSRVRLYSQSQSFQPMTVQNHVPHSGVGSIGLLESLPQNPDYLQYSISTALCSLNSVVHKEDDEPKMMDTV
inactive: erlotinib -0.069 | [1] 0.008 | [2] -0.007 | [3] -0.035 | [4] 0.054 | [5] 0.068 | [6] 0 | [7] -0.012 | [8] 0.203 | [9] 0.357 | IRAK-1-4 Inhibitor I 0.004 | ibrutinib -0.018 | [10] -0.012 | ralimetinib -0.059 | [11] -0.118 | [12] -0.004 | [13] 0 | pinometostat -0.015 | [14] 0.062 | [15] -0.281

CHMP4B (UniProt Q9H444)
inactive: erlotinib 0.018 | [1] -0.006 | [2] 0.024 | [3] 0.013 | [4] -0.014 | [5] 0.057 | [6] 0.043 | [7] -0.001 | [8] 0.083 | [9] 0.035 | IRAK-1-4 Inhibitor I 0.068 | ibrutinib -0.024 | [10] 0.015 | ralimetinib 0.039 | [11] 0.015 | [12] 0.014 | [13] -0.003 | pinometostat -0.032 | [14] 0.046 | [15] -0.011

COMMD2 (UniProt Q86X83)
UniProt Q86X83, sequence (Q86X83 whole entry, looked up): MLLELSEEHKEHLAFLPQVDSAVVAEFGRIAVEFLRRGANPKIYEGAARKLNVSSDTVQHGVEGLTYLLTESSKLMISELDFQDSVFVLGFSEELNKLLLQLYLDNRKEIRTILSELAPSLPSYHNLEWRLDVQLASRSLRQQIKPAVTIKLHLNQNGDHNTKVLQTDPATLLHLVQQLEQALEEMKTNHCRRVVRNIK
inactive: erlotinib 0.114 | [1] 0.049 | [2] -0.053 | [3] 0.085 | [4] 0.091 | [5] -0.02 | [6] -0.017 | [7] 0.058 | [8] 0.071 | [9] -0.119 | IRAK-1-4 Inhibitor I -0.009 | ibrutinib -0.038 | [10] -0.119 | ralimetinib -0.023 | [11] -0.179 | [12] -0.271 | [13] 0.007 | pinometostat 0.037 | [14] 0.008 | [15] 0.01
